{"source": "the supplement of paper PMC3334620", "note": "In all, about 33,000 sequences were measured (“E-score (-0.5 to 0.5)”: median about -0.016, highest 2% from about 0.32 on). The entries come from a sample that favours the highest values as a whole."}
{"target": "T1, Stp1 (UniProt B3LFK1)", "T1 sequence": "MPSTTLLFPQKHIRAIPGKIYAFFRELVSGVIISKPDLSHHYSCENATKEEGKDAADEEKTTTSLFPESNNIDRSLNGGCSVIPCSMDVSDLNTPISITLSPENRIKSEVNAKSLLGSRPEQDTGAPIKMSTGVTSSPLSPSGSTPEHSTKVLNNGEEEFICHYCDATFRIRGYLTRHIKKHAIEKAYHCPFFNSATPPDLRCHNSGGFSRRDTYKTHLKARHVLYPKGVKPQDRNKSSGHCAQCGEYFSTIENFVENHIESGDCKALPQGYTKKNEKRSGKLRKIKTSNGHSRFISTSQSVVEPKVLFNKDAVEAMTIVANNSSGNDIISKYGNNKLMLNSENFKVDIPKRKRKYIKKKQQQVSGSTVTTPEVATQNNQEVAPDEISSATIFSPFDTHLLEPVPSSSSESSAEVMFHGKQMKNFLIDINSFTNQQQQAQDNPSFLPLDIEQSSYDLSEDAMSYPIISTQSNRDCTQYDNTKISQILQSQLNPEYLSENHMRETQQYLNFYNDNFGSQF", "assay": "PBM E-score (8-mer binding enrichment) (E-score (-0.5 to 0.5)); higher = stronger / more preferred TF binding", "conditions": "protein concentration: 200 nM; construct: GST-full length", "protocol": "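Universal 'all 10-mer' protein binding microarrays (Agilent AMADID 015681) probed with GST-tagged S. cerevisiae TFs (full-length or DBD) made by in vitro transcription/translation (PURExpress), about 100-200 nM. Bound TF was detected with fluorescent anti-GST. Each ungapped 8-mer (which stands for itself and its reverse complement) is scored by the PBM enrichment score (E-score), a modified Wilcoxon-Mann-Whitney statistic from -0.5 to +0.5, computed with the Universal PBM Analysis Suite. Scale: above 0.35 generally sequence-specific binding.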"}
{"sequence": "AACAGAGC", "PBM E-score": 0.00906}
{"sequence": "AGTAACGC", "PBM E-score": 0.192}
{"sequence": "GGCCACAC", "PBM E-score": 0.0354}
{"sequence": "CGGCAACC", "PBM E-score": 0.266}
{"sequence": "GGGCGCTA", "PBM E-score": 0.0956}
{"sequence": "CGCCATGC", "PBM E-score": 0.226}
{"sequence": "ACCGCCCT", "PBM E-score": -0.14}
{"sequence": "ATTGGCGC", "PBM E-score": 0.189}
{"sequence": "GGCCGCGA", "PBM E-score": -0.0392}
{"sequence": "CATCGCCG", "PBM E-score": 0.375}
{"sequence": "AGGCGGAA", "PBM E-score": 0.0802}
{"sequence": "CGTGTGGC", "PBM E-score": 0.353}
{"sequence": "CTCGGCGA", "PBM E-score": 0.123}
{"sequence": "GTTCCATA", "PBM E-score": -0.164}
{"sequence": "CGACGGAG", "PBM E-score": -0.147}
{"sequence": "AAGTGTGC", "PBM E-score": 0.122}
{"sequence": "CCGGCAGA", "PBM E-score": -0.0739}
{"sequence": "AGCCGCTA", "PBM E-score": 0.119}
{"sequence": "GACGGCCC", "PBM E-score": 0.069}
{"sequence": "AAGTCTCG", "PBM E-score": -0.199}
{"sequence": "ACAAGGCA", "PBM E-score": 0.315}
{"sequence": "AGGGGCGC", "PBM E-score": 0.232}
{"sequence": "GGTTTATA", "PBM E-score": 0.0512}
{"sequence": "GCCGCCCC", "PBM E-score": 0.378}
{"sequence": "TACAGAAA", "PBM E-score": 0.212}
{"sequence": "GACTTGGC", "PBM E-score": -0.232}
{"sequence": "GGTGCGAC", "PBM E-score": -0.0804}
{"sequence": "CAGCTCTC", "PBM E-score": -0.325}
{"sequence": "AGCCGTAC", "PBM E-score": 0.432}
{"sequence": "GAGGCAGC", "PBM E-score": 0.0343}
{"sequence": "AGGCGCCA", "PBM E-score": 0.353}
{"sequence": "AAAGGCGC", "PBM E-score": 0.402}
{"sequence": "GGACTGCA", "PBM E-score": -0.229}
{"sequence": "ATATTAGG", "PBM E-score": 0.0795}
{"sequence": "GATACGAC", "PBM E-score": 0.0153}
{"sequence": "CGCTAAAG", "PBM E-score": 0.0823}
{"sequence": "GAAGGCAA", "PBM E-score": 0.218}
{"sequence": "CCACGGCG", "PBM E-score": 0.478}
{"sequence": "AGTATATA", "PBM E-score": 0.363}
{"sequence": "AATGGCAG", "PBM E-score": 0.0303}
{"sequence": "ACTGTGAA", "PBM E-score": 0.0195}
{"sequence": "ATAAGGCG", "PBM E-score": 0.365}
{"sequence": "CGGTAAGA", "PBM E-score": 0.0116}
{"sequence": "AGATCAGG", "PBM E-score": -0.173}
{"sequence": "GGGGCGCA", "PBM E-score": 0.126}
{"sequence": "AATGCCAC", "PBM E-score": 0.293}
{"sequence": "CGGGCATA", "PBM E-score": -0.155}
{"sequence": "ATTTGCCA", "PBM E-score": -0.0687}
{"sequence": "TCCGTGCA", "PBM E-score": 0.258}
{"sequence": "CCGGCGGA", "PBM E-score": 0.0459}
{"sequence": "CGCGTCCG", "PBM E-score": -0.0671}
{"sequence": "CCACACTA", "PBM E-score": 0.127}
{"sequence": "CGAGGCAA", "PBM E-score": 0.359}
{"sequence": "ATTTGCCG", "PBM E-score": 0.335}
{"sequence": "GACCTTTA", "PBM E-score": -0.0597}
{"sequence": "GCCGTTCC", "PBM E-score": 0.432}
{"sequence": "GGGCGATA", "PBM E-score": -0.147}
{"sequence": "GCGCGCCA", "PBM E-score": 0.268}
{"sequence": "TCGAGGCA", "PBM E-score": 0.195}
{"sequence": "ACCGCGGA", "PBM E-score": -0.0118}
{"sequence": "AAGGCGCG", "PBM E-score": 0.4}
{"sequence": "ACGCGTGC", "PBM E-score": 0.191}
{"sequence": "CCAGTGCC", "PBM E-score": 0.179}
{"sequence": "AGACGGGG", "PBM E-score": -0.154}
{"sequence": "GGCGGCAA", "PBM E-score": 0.286}
{"sequence": "ACGCGCGA", "PBM E-score": 0.105}
{"sequence": "GTGCGGAA", "PBM E-score": 0.132}
{"sequence": "CCCACGGA", "PBM E-score": 0.00496}
{"sequence": "AGACCGCC", "PBM E-score": -0.0258}
{"sequence": "GCGGCGAC", "PBM E-score": 0.434}
{"sequence": "CAGCCAGC", "PBM E-score": -0.244}
{"sequence": "CGACAGGC", "PBM E-score": -0.0711}
{"sequence": "ATACCGTA", "PBM E-score": 0.133}
{"sequence": "ATCTATTG", "PBM E-score": 0.0947}
{"sequence": "CCACACGG", "PBM E-score": 0.385}
{"sequence": "AAGGCGCT", "PBM E-score": 0.396}
{"sequence": "ATGCCGGC", "PBM E-score": 0.0928}
{"sequence": "CACAGAAA", "PBM E-score": -0.00471}
{"sequence": "CCTGGGCC", "PBM E-score": -0.181}
{"sequence": "CCCTTGCA", "PBM E-score": -0.163}
{"sequence": "ATTGCGCC", "PBM E-score": 0.308}
{"sequence": "GCCGCGGC", "PBM E-score": 0.474}
{"sequence": "CCGGCTTC", "PBM E-score": -0.0259}
{"sequence": "AGTTAAGG", "PBM E-score": -0.0459}
{"sequence": "CACCGTGA", "PBM E-score": -0.114}
{"sequence": "CACGAGGA", "PBM E-score": 0.102}
